Screening data deposited in PubChem BioAssay by National Center for Advancing Translational Sciences (NCATS).
TSHR antagonist: antagonists of human thyroid stimulating hormone receptor. TSHR-expressing cells, TSH-stimulated cAMP HTRF, 2 h; stronger effect = lower value. activity change, negative = inhibition, % at 11.5 µM. P16473. hit rate 0.2% among 330,000;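 active = activity change below a set negative limit, meaning inhibition stronger than a set level, cut at about -70% in these data; inconclusive = activity change between two set negative limits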
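Competitive HTRF cAMP read-out (cryptate anti-cAMP antibody, cAMP-d2; 30 min, room temperature) in freshly harvested TSHR cells. Compounds added before TSH at EC80 (4nM final), followed by 2 hours' incubation at 37 deg C.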
Gal4-VP16 FLuc: Gal4-VP16 reporter inhibition counter-screen; Potency, µM (doses to about 53.6 µM), actives largely listed as inhibitors; Drosophila S2 Gal4-VP16 UAS-luciferase, luminescence, 20 h; hit rate 3.5% among 310,000;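 also: Gal4-VP16 expression switched on by copper sulfate through the metallothionein promoter; nearly all actives have a fitted effect of over 50% in size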
RORgamma inh: inhibitors of mouse ROR gamma transcriptional activity. Potency, µM (top dose mostly 53.6 µM), actives largely listed as inhibitors. hit rate 5.4% among 310,000. P51450. Drosophila S2 Gal4-RORgamma UAS-luciferase reporter, 20 h; also: nearly all actives have a fitted effect of over 60% in size
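Drosophila S2 cells stably expressing Gal4-DBD/mouse RORγ fusion under metallothionein promoter plus UAS-luciferase; compound 1 h, then 700 uM CuSO4 induction for 20 h at ambient temperature; inhibition read as reduced luminescence.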
B2AR arrestin: recruits beta-arrestin to the human beta2-adrenergic receptor. hit rate 0.02% among 330,000. beta-arrestin recruitment to beta2AR, cell-based reporter. P07550. Potency, µM (highest dose often 46.1 µM), most hits filed as activators. AID 492947; also: nearly all actives have a fitted effect of over 65% in size
Target sequence (P07550 whole entry, looked up): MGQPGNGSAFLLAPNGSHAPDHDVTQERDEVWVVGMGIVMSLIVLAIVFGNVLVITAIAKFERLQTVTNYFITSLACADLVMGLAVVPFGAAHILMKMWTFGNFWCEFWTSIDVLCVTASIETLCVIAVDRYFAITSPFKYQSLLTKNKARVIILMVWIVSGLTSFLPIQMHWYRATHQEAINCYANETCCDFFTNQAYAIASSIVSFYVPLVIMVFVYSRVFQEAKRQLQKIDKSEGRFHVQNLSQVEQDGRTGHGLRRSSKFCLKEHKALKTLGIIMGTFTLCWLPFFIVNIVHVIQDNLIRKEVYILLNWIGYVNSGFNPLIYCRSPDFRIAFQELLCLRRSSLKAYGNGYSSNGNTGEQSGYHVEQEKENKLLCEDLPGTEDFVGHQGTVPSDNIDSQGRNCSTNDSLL
ELG1 repair inh: ELG1-dependent DNA repair inhibition; HEK293T ELG1-luciferase reporter, luminescence, 16 h; DNA damage induced by 5-fluorouridine; Potency, µM (top dose mostly 46.1 µM), hits mostly inhibitors; hit rate 2.3% among 330,000; also: nearly all actives have a fitted effect of over 55% in size
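Cells (2,000 per well) received 5-fluorouridine plus test compound or DMSO and were incubated 16 hr at 37 °C, 5% CO2. Luciferase activity was read by luminescence 30 min after ONE-Glo addition; signal suppression marked inhibition of damage-induced ELG1 function.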
ELG1 FLuc counter: luciferase inhibition in cell-free luciferin readout for ELG1 hits. shares compounds with ELG1 repair inh. cell-free firefly luciferase luminescence counter-screen, ViewLux. Potency, µM (titrated, usually from 46.1 µM), most hits filed as inhibitors. hit rate 3% among 350. AID 624247
ELG1-Luc inh: inhibits ELG1-dependent DNA repair in HEK293T cells, confirmed; AID 624248; shares compounds with ELG1 repair inh; Potency, µM (top dose mostly 46.1 µM), hits mostly inhibitors; HEK293T ELG1-luciferase levels, luminescence; cells co-treated with 5-fluorouridine; hit rate 68% among 670; also: nearly all actives have a fitted effect of over 55% in size
ELG1 MMS Luc: confirmation of human ELG1 repair inhibitors, MMS stimulated; hit rate 53% among 670; Potency, µM (highest dose often 46.1 µM), usual class: inhibitors; shares compounds with ELG1 repair inh; HEK293T luciferase-tagged ELG1 level, MMS stimulated; also: nearly all actives have a fitted effect of over 60% in size
ELG1 5FU viab: confirmation of ELG1 repair inhibitors: viability with 5FU; shares compounds with ELG1 repair inh; cell viability with 5-FU, ELG1-dependent repair; Potency, µM (series often up to 46.1 µM), most hits filed as cytotoxic; 670 tested, under 10 active; AID 624250;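 also: ELG1-luc HEK293T cells cotreated with 5-fluorouridine at 10 µM final; viability measured 16 h after compound addition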
ELG1 MMS viab: confirmation of ELG1 repair inhibitors: viability with MMS | shares compounds with ELG1 repair inh | Cell viability with MMS, ELG1-dependent DNA repair | Potency, µM (titrated, usually from 46.1 µM), most hits filed as cytotoxic | hit rate 33% among 670 | AID 624251;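 also: ELG1-luc HEK293T cells co-treated with 10 µM MMS; viability read 16 h after compound addition; nearly all actives have a fitted effect of over 60% in size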
Cell viab unstim: counter-screen for ELG1 repair inhibitors: unstimulated cell viability; AID 624252; cell viability counter-screen, unstimulated, luminescence; shares compounds with ELG1 repair inh; Potency, µM (top dose mostly 45.9 µM), actives largely listed as cytotoxic; hit rate 8% among 900;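 also: compound exposure lasted 16 hours before reading; nearly all actives have a fitted effect of over 55% in size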
FLuc enzyme: counter-screen for ELG1 repair inhibitors: firefly luciferase inhibition | shares compounds with ELG1 repair inh | purified firefly luciferase, luminescence counter-screen | Potency, µM (top dose mostly 57.5 µM), hits mostly inhibitors | hit rate 10% among 350 | AID 624253
Large screens that a line does not name were inactive (follow-up assays come after a bar, where shown). This is a sample that favours compounds with a hit; in the whole collection about 7.5% have one here. Unless noted, calls follow the shape of the dose curve; as a rule, active = well fitted curve in the direction sought with a large enough effect; inconclusive = small, poorly fitted or top-dose-only effect, or another doubt; inactive = no such curve, though single readings can be large; an effect the other way counts as inactive or inconclusive.

Cc1cc(OCC(=O)Nc2ccccc2C(N)=O)c2c(C)cc(=O)oc2c1	ELG1 repair inh 3.7µM | ELG1-Luc inh 13µM | ELG1 MMS Luc inactive | ELG1 5FU viab inconclusive | ELG1 MMS viab inconclusive | Cell viab unstim inactive
O=C(CSc1nc2ccc(Nc3nc(N4CCOCC4)nc(N4CCOCC4)n3)cc2s1)Nc1ccccc1Cl	Gal4-VP16 FLuc inconclusive, RORgamma inh inconclusive, ELG1 repair inh 2.9µM | ELG1 FLuc counter inconclusive | ELG1-Luc inh 4µM | ELG1 MMS Luc inactive | ELG1 5FU viab inconclusive | ELG1 MMS viab inactive | Cell viab unstim inactive | FLuc enzyme inactive
S=c1[nH]nc(C2CCCCC2)n1/N=C/c1ccncc1	RORgamma inh inconclusive, ELG1 repair inh 1.2µM | ELG1-Luc inh 2.5µM | ELG1 MMS Luc 11µM | ELG1 5FU viab inactive | ELG1 MMS viab inactive | Cell viab unstim inactive
C#CCOCCOCCOCCNc1nc(N2CCN(C(=O)CCCCCCCCCCNC(=O)[C@H](CCCCN)n3cc(CCO)nn3)CC2)nc(N2CCN(C(=O)CCCCCCCCCCNC(=O)[C@H](CCCCN)n3cc(C[C@@H](C)CC)nn3)CC2)n1	ELG1 repair inh inconclusive (no result: Gal4-VP16 FLuc, RORgamma inh)
CC(C)CNc1nnnc2c1sc1nc(N3CCOCC3)c3c(c12)CC(C)(C)SC3	ELG1 repair inh 4.1µM | ELG1 FLuc counter inactive | ELG1-Luc inh 4.5µM | ELG1 MMS Luc inactive | ELG1 5FU viab inconclusive | ELG1 MMS viab inactive | Cell viab unstim inactive | FLuc enzyme inactive
Oc1cc2cc(-c3csc(-c4ccc(F)cc4)n3)cc3c2n1CCC3	none (no result: TSHR antagonist, Gal4-VP16 FLuc, RORgamma inh, B2AR arrestin, ELG1 repair inh) | Cell viab unstim inactive
O=C(O)c1ccc(-c2nc(-c3ccccc3)c(-c3cccs3)[nH]2)cc1	none
CCCCCCCCCCN1CCOCCOCCN(CCCCCCCCCC)CCOCCOCC1	none (no result: TSHR antagonist, B2AR arrestin, ELG1 repair inh)
COc1cc(/C=N/Nc2nc(Nc3ccc(C)cc3)nc(-n3nc(C)cc3C)n2)cc(OC)c1OC	Gal4-VP16 FLuc inconclusive, ELG1 repair inh inconclusive
COc1ccc(N(C)C(=O)c2cn(CC(C)C)c(=O)c3cc(OC)c(OC)cc23)c(OC)c1	ELG1 repair inh 1.46µM | ELG1 FLuc counter inactive | ELG1-Luc inh 1.77µM | ELG1 MMS Luc inactive | ELG1 5FU viab inconclusive | ELG1 MMS viab inactive | Cell viab unstim inconclusive | FLuc enzyme inactive
CC(CCC(=O)O)C1CCC2C3CC[C@H]4CC(O)CC[C@@]4(C)C3CC(O)[C@]12C (some centres undefined)	none (no result: TSHR antagonist, B2AR arrestin, ELG1 repair inh)
CCCCCn1c(N)c(-c2nc3ccccc3s2)c2c([N+](=O)[O-])nn(C)c(=O)c21	ELG1 repair inh 0.731µM | ELG1 FLuc counter inconclusive | ELG1-Luc inh 5µM | ELG1 MMS Luc 28.1µM | ELG1 5FU viab inconclusive | ELG1 MMS viab inconclusive | Cell viab unstim inactive | FLuc enzyme inactive
Cn1c(SCc2ccccc2Cl)nc2ccccc21	RORgamma inh inconclusive, ELG1 repair inh inconclusive
CCOc1cccc(-c2nnc3sc(-c4cc(OC)c(OC)c(OC)c4)nn23)c1	ELG1 repair inh 3.3µM | ELG1-Luc inh inconclusive | ELG1 MMS Luc inactive | ELG1 5FU viab inactive | ELG1 MMS viab inactive | Cell viab unstim inconclusive
COCC(=O)Nc1nc2n(n1)C(c1ccc(Cl)cc1)CC(c1ccc(OC)cc1)N2 (centres undefined)	none
CCOc1ccc(OCCC(=O)N2CCN(S(=O)(=O)c3cccc(F)c3)CC2)cc1	ELG1 repair inh inconclusive (no result: Gal4-VP16 FLuc, RORgamma inh)
Nc1ccc2cccnc2c1	none (no result: TSHR antagonist, Gal4-VP16 FLuc, RORgamma inh, B2AR arrestin, ELG1 repair inh) | Cell viab unstim inactive
